# High-throughput results as filed in PubChem BioAssay.
# RECQ1 inh-1 = inhibitors of human RECQ1 DNA helicase; 240,000 compounds, 0.54% hits; P46063; Potency, µM (titrated, usually from 57.3 µM), without a hit: top-dose activity, negative = inhibition, most hits filed as inhibitors; RECQ1 DNA unwinding, red fluorescence kinetic read;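 also: plate controls were vehicle for no effect and no enzyme for full effect; nearly all actives have a fitted effect of over 30% in size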
#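 RECQ1T1 50 nM; forked duplex (20 bp + 30-nt ss tails) 200 nM, ATP 2 mM final; pH 8.0, 2 mM MgCl2, 2.5 ug/ml poly(dI-dC); 15 min compound preincubation; discontinuous kinetic read over 2 h at RT.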
# WRN helicase inh-1 = blocks human WRN helicase; WRN helicase unwinding, fluorescent forked duplex, kinetic; 360,000 compounds, 0.46% hits; Potency, µM (series often up to 114 µM), for the others: at the top dose activity change, negative = inhibition, most hits filed as inhibitors; also: % is scaled to controls: 0 for no effect and ±100 for the full control effect; nearly all actives have a fitted effect of over 55% in size
#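 Kinetic fluorescence helicase assay: unwinding of a quenched forked DNA duplex (100 nM final) with 2 mM ATP final raises red fluorescence (525/598 nm). Compounds sat 15 min at room temperature with 20 nM WRN beforehand.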
# BLM helicase inh-1 = Bloom syndrome helicase (human) inhibition; P54132; AID 2528; 350,000 compounds, 0.2% hits; Potency, µM (series often up to 56.1 µM), without a hit: top-dose activity change, negative = inhibition, hits mostly inhibitors; recombinant BLM DNA unwinding, fluorescence dequenching;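 also: plate controls were vehicle for no effect and no enzyme for full effect; nearly all actives have a fitted effect of over 35% in size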
# APE1 inh-1 = blocks human APE1 abasic DNA cleavage. P27695. recombinant APE1, TAMRA/BHQ-2 abasic DNA cleavage fluorescence. Potency, µM (top dose mostly 65.8 µM), inactives show at the top dose activity change, negative = inhibition, hits mostly inhibitors. 350,000 compounds, 0.35% hits;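 also: plate controls were vehicle for no effect and reference inhibitor for full effect; nearly all actives have a fitted effect of over 55% in size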
# Target sequence (P27695 whole entry, looked up): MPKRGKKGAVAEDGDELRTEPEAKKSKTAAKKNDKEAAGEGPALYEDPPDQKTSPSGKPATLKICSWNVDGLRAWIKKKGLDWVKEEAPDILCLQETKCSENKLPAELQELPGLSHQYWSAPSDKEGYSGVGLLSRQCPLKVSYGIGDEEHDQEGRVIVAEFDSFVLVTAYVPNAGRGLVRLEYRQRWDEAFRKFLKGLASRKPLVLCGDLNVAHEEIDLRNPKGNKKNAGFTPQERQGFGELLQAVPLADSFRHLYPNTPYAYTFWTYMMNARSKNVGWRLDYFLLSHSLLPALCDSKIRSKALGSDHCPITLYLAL
#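 Enzyme (0.75 nM final) and test compound are incubated 15 min at room temperature before adding 50 nM quenched THF abasic-site duplex. Cleavage dequenches TAMRA, followed at 525/598 nm over three reads one minute apart.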
# L3MBTL1 inh = blocks human L3MBTL1. AlphaScreen L3MBTL1–H3K9me1 peptide binding. AID 485360. Potency, µM (doses to about 57.1 µM), for the others: at the highest dose activity, negative = inhibition, actives largely listed as inhibitors. 230,000 compounds, 0.66% hits. Q9Y468; also: % is scaled to controls: 0 for no effect and ±100 for the full control effect; nearly all actives have a fitted effect of over 60% in size
#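 AlphaScreen assay: L3MBTL1 (50 nM final) was preincubated 30 min at room temperature with biotinylated H3(1-15)K9me1 peptide (75 nM final), then 30 min with library compounds; streptavidin donor and nickel chelate acceptor beads (10 ug/mL final) added, 30 min dark.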
# APE1 dye cs = displaces fluorescent dye from DNA, flagging APE1 artifacts. shares compounds with APE1 inh-1. DNA fluorescent dye displacement counterscreen, fluorescence. Potency, µM (top dose mostly 28.5 µM), inactives show top-dose activity change, negative = inhibition, hits mostly inhibitors. 480 compounds, 7% hits. AID 2564;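 also: loss of thiazole orange fluorescence as the dye is displaced from duplex DNA; 0% = ThO with dsDNA and no compound and -100% = ThO without dsDNA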
# Endo IV inh = blocks E. coli endonuclease IV DNA cleavage. E. coli Endo IV, fluorogenic AP-site DNA cleavage. Potency, µM (series often up to 27.1 µM), inactives show top-dose activity change, negative = inhibition, usual class: inhibitors. 560 compounds, 4% hits. AID 2565. shares compounds with APE1 inh-1;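 also: plate controls were uninhibited enzyme wells for no effect and no enzyme buffer wells for full effect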
# APE1 inh-2 = APE1 (human) endonuclease inhibition, confirmation; 750 compounds, 44% hits; Potency, µM (titrated, usually from 57.1 µM), for inactives: top-dose activity change, negative = inhibition, usual class: inhibitors; AID 2572; purified APE1, fluorogenic abasic-site DNA cleavage; shares compounds with APE1 inh-1; also: % is scaled to controls: 0 for no effect and ±100 for the full control effect; nearly all actives have a fitted effect of over 30% in size
# APE1 FP inh = compounds that displace a DNA probe from human APE1 | AID 2573 | shares compounds with APE1 inh-1 | Potency, µM (series often up to 28.5 µM), inactives show at the top dose activity, negative = inhibition, most hits filed as inhibitors | APE1 binding to TAMRA-labelled double-stranded DNA, fluorescence polarization displacement | 480 compounds, 7% hits; also: % is scaled to controls: 0 for no effect and ±100 for the full control effect
# BLM inh = BLM (human) helicase inhibition, confirmation; AID 2585; 220 compounds, 40% hits; shares compounds with BLM helicase inh-1; BLM DNA unwinding, fluorescence quenching, biochemical; Potency, µM, for the others: max response, negative = inhibition, most hits filed as inhibitors;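 also: strand separation dequenches TAMRA so unwinding raises red fluorescence; series mostly up to about 69 µM; % is scaled to controls: 0 for no effect and ±100 for the full control effect; nearly all actives have a fitted effect of over 45% in size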
# RECQ1 inh conf = confirmation of human RECQ1 helicase inhibitors; shares compounds with RECQ1 inh-1; 610 compounds, 28% hits; Potency, µM (series often up to 229 µM), for the others: top-dose activity change, negative = inhibition, most hits filed as inhibitors; RECQ1 helicase DNA unwinding, fluorescence; also: % is scaled to controls: 0 for no effect and ±100 for the full control effect; nearly all actives have a fitted effect of over 45% in size
# ADP FP counter = displaces ADP in a fluorescence polarization counter-screen for RECQ1 hits; shares compounds with RECQ1 inh-1; ADP fluorescence polarization displacement counterscreen; Potency, µM (doses to about 228 µM), inactives show at the top dose activity change, negative = inhibition, usual class: inhibitors; 530 compounds, 27% hits; also: % is scaled to controls: 0 for no effect and ±100 for the full control effect; nearly all actives have a fitted effect of over 45% in size
# RECQ1 inh-2 = RECQ1 helicase inhibition confirmed, round 2; shares compounds with RECQ1 inh-1; recombinant RECQ1 DNA unwinding, red fluorescence; Potency, µM (doses to about 119 µM), inactives show at the top dose activity, negative = inhibition, most hits filed as inhibitors; 1,100 compounds, 15% hits; also: % is scaled to controls: 0 for no effect and ±100 for the full control effect; nearly all actives have a fitted effect of over 50% in size
# WRN helicase inh-2 = confirmation of human WRN helicase inhibitors. shares compounds with WRN helicase inh-1. WRN helicase DNA unwinding, fluorescence kinetic. Potency, µM (top dose mostly 57.1 µM), for inactives: at the highest dose activity, negative = inhibition, most hits filed as inhibitors. 610 compounds, 63% hits. AID 720497; also: nearly all actives have a fitted effect of over 65% in size
# TO DNA binding = counter-screen for WRN helicase inhibitors: DNA binding; shares compounds with WRN helicase inh-1; thiazole orange DNA binding displacement, fluorescence; Potency, µM (series often up to 57.1 µM), inactives show top-dose activity change, negative = inhibition, usual class: inhibitors; 610 compounds, 10% hits; AID 720499;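 also: drop in dye fluorescence marks compound binding to DNA; % is scaled to controls: 0 for no effect and ±100 for the full control effect; nearly all actives have a fitted effect of over 60% in size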
# BLM helicase inh-2 = BLM helicase inhibition, WRN selectivity check; shares compounds with WRN helicase inh-1; AID 720503; Recombinant BLM helicase DNA unwinding, red fluorescence; 610 compounds, 60% hits; Potency, µM (top dose mostly 57.1 µM), for inactives: at the highest dose activity change, negative = inhibition, usual class: inhibitors; also: nearly all actives have a fitted effect of over 60% in size
# * = called active by the depositor; i = inactive; ? = inconclusive; . = no result given; ! = a repeat was not active; [ ] = another dose, or the depositor's remark. Sampled rows, rich in hits. Any-hit rate of the full collection: about 0.92%. Calls follow the shape of the dose curve; as a rule, active = well fitted curve in the direction sought with a large enough effect; inconclusive = small, poorly fitted or top-dose-only effect, or another doubt; inactive = no such curve, though single readings can be large; an effect the other way counts as inactive or inconclusive. Potency is read from the fitted curve at half-maximal effect.
SMILES,RECQ1 inh-1,WRN helicase inh-1,BLM helicase inh-1,APE1 inh-1,L3MBTL1 inh,Endo IV inh,APE1 inh-2,others
O=C(O)c1ccc2c(c1)C1C(Cl)C(Sc3ccccc3[N+](=O)[O-])CC1C(c1cccc([N+](=O)[O-])c1)N2 (stereo not drawn),-19%,?,-19%,-10%,22µM*,.,.,
CC(=O)[C@@H]1CC[C@H]2[C@@H]3CC[C@@H]4CC(=O)CC[C@]4(C)[C@H]3CC[C@]12C,14%,.,.,1%,.,.,.,
CO/C1=C\C(C)=C\[C@@H](C)[C@@H](O)[C@@H](C)C/C(C)=C/C=C/[C@H](OC)[C@@H]([C@@H](C)[C@@H](O)[C@H](C)[C@@]2(O)C[C@@H](O)[C@H](C)C(C(C)C)O2)OC1=O (stereo partly drawn),i,.,-13%,?,.,.,.,
C[C@H](N)C(=O)N[C@@H](C)C(=O)N[C@@H](Cc1ccccc1)C(=O)CCl,0%,.,.,?,.,.,.,
O=c1[nH]c(=O)n(Cc2ccco2)c(O)c1C=NCc1ccco1,-2%,-5%[11.6 µM],-9%,1%,?,.,.,
Cc1c2ccncc2c(C)c2c1[nH]c1ccccc12,4.5µM*!,-13%,124%,?,7%,1µM*,?,RECQ1 inh conf=?
CC(N)[C@H](O)c1ccc(O)c(O)c1 (stereo partly drawn),6.3µM*,.,.,1µM*,.,43%[57.1 µM],-6%,APE1 dye cs=-11%[57.1 µM];APE1 FP inh=-3%[57.1 µM];RECQ1 inh conf=31%;ADP FP counter=13µM*
CN(C)[C@@H]1C(=O)C(C(N)=O)=C(O)[C@]2(O)C(=O)C3=C(O)c4c(O)cccc4[C@@](C)(O)[C@H]3[C@H](O)[C@@H]12,13µM*,.,-11%[21.4 µM],?,.,.,.,RECQ1 inh conf=63%[69.1 µM];ADP FP counter=45µM*
CC[C@]1(O)CC(O[C@@H]2CC(N(C)C)C(O)C(C)O2)c2c(cc3c(c2O)C(=O)c2c(O)cccc2C3=O)C1C(=O)OC (stereo partly drawn),10µM*,.,28%,14µM*,.,.,.,RECQ1 inh conf=112µM*;ADP FP counter=4.5µM*
CCNC1(c2cccs2)CCCCC1=O (stereo not drawn),.,.,.,5%[21 µM],.,.,.,
Oc1cc[c]([Hg][Cl])cc1,.,.,4%,.,.,.,.,
Nc1c(C(=O)NCCc2ccccc2)c2nc3ccccc3nc2n1CCN1CCOCC1,8.9µM*,-25%,-13%,-5%,49%,.,.,RECQ1 inh conf=-7%[114 µM];ADP FP counter=-5%[91.9 µM];RECQ1 inh-2=-17%
CCN(CC)C(=O)c1ccc(N(Cc2ccccc2)S(C)(=O)=O)cc1,.,7%,2%,7%,1%,.,.,
CCc1nnc(NC(=O)CSc2ccc(-c3ccco3)nn2)s1,?,-1%,14µM*,?,.,.,?,BLM inh=?;RECQ1 inh-2=-14%
CC12C=CC(=O)C=C1CCC1C2=CCC2(C)C1CC[C@@H]2C(=O)CN1CCN(c2cc(N3CCCC3)nc(N3CCCC3)n2)CC1 (stereo partly drawn),-4%,.,-15%,-5%,.,.,.,
Cc1ccc(C(=O)Nc2ccccc2)cc1S(=O)(=O)N1CCCC1,.,.,-5%,.,.,.,.,
CC1CC2CCC(O2)C(C)C(=O)OC(C)CC2CCC(O2)C(C)C(=O)OC(C)CC2CCC(O2)C(C)C(=O)OC(C)CC2CCC(O2)C(C)C(=O)O1 (stereo not drawn),-6%,.,-5%,2%,.,.,.,
CC(C)NC(C)Cc1ccc(I)cc1 (stereo not drawn),1%,9%,-4%,8%,3%,-5%[57.1 µM],-19%,
CCCCOCC1CO1 (stereo not drawn),2%,.,.,3%,.,.,.,
CON(C)C(=O)Nc1ccc(Br)c(Cl)c1,-9%,.,2%,-3%,.,.,.,
CC[C@@]1(O)CC(O)c2c(cc3c(c2O)C(=O)c2c(O)ccc(O)c2C3=O)C1C(=O)OC (stereo partly drawn),4µM*,.,?,?,.,.,.,RECQ1 inh conf=50µM*;ADP FP counter=0.89µM*
O=C(CN1C(=O)S/C(=C\C=C\c2ccccc2)C1=O)Nc1ccccc1C(=O)O,-13%,-25%,-8%,1%,-12%,.,.,RECQ1 inh conf=112µM*;ADP FP counter=-15%
CCCCN1C(=O)/C(=C/C=C/c2ccco2)C(=O)NC1=S,14µM*,2.7µM*,41%,32µM*,3.5µM*,53%,14µM*,APE1 dye cs=30%;APE1 FP inh=65%;WRN helicase inh-2=12µM*;TO DNA binding=83%;BLM helicase inh-2=6.8µM*
Cc1ccc(N2C(=O)NC(=O)/C(=C\c3cnc(-c4ccccc4)nc3)C2=O)cc1,-3%,?,7%,7%,1%,.,.,
